Among the data in PubChem BioAssay AID2592 (National Center for Advancing Translational Sciences (NCATS), 2010) are Potency values, retold here.

Results filed as inconclusive are left out. Activity calls are given as the source filed them. The call rests on the fitted dose curve; in most records, active means well fitted inhibition curve with a large enough effect; inconclusive means small, poorly fitted or top-dose-only effect, or effect the other way; inactive means flat fitted curve, though single readings scatter.

Lysosomal acid glucosylceramidase (Homo sapiens), sequence (P04062 whole entry, looked up): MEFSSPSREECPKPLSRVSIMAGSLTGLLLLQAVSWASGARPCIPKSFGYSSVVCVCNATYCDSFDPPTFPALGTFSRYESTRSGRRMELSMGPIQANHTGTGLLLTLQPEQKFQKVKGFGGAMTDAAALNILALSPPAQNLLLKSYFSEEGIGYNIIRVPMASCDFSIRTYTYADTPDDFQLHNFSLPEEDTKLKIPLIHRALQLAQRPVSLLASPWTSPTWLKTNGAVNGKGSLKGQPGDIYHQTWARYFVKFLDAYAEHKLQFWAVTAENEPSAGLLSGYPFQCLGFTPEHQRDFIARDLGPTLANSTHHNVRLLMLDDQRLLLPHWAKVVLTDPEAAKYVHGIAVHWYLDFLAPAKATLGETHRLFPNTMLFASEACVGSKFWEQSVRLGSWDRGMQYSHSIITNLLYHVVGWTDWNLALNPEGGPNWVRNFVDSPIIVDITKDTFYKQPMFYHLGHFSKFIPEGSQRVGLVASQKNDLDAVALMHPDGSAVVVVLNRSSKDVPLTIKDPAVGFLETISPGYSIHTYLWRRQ

For this experiment, the target named is Lysosomal acid glucosylceramidase (Homo sapiens) (UniProt P04062). The experiment is described as follows: qHTS Assay for Inhibitors and Activators of N370S glucocerebrosidase as a Potential Chaperone Treatment of Gaucher Disease: Activity in Non-Mutant Spleen Homogenate. Conditions: human spleen homogenate GC, 4MU-glucoside fluorescence; series mostly up to 57.5 µM. The text has this:
NIH Chemical Genomics Center [NCGC] NIH Molecular Libraries Probe Production Centers Network [MLPCN] MLPCN Grant: MH086442-01 Assay Submitter (PI): Wei Zheng Glucocerebrosidase (GC) catalyzes the hydrolysis of beta-glucocerebroside to glucose and ceramide in lysosomes. Mutations in the glucocerebrosidase gene result in Gaucher disease, an autosomal recessive lysosomal storage disorder. Many of the mutations encountered in patients with Gaucher disease are missense alterations that may cause misfolding, decreased stability and/or mistrafficking of this lysosomal protein. […] These inhibitors include iminosugar analogs and three non-iminosugar inhibitors identified from a previous HTS of 62,000 compounds with the wild type recombinant enzyme. However, the enhancement of enzyme activity by the chaperone action of an enzyme inhibitor must be balanced against the direct inhibition of the enzyme. An enzyme activator could also function as a chaperone by binding to the enzyme and helping to correct its misfolding and mistrafficking. While activators for GC have not yet been identified, they may have better therapeutic potential than inhibitors. Therefore the discovery and development of chemical activators may provide a new strategy for the chaperone therapy. We have optimized a new assay using N370S mutant GC derived from the spleen of a Gaucher patient. […] In addition, the MLPCN compound library has expanded, which increases the chance of finding new and better probes. This confirmation assay tests for compound activity in spleen homogenate containing wildtype enzyme.
NCGC Assay Protocol Summary: This is a fluorogenic enzyme assay with 4-methylumbelliferyl-beta-D-glucopyranoside as the substrate and wildtype glucocerebrosidase from human spleen homogenate as the enzyme preparation. Upon the hydrolysis of this fluorogenic substrate, the resulting product, […] which can be detected by a standard fluorescence plate reader. Data were normalized to the controls for basal activity (without enzyme) and 100% activity (with enzyme). The AC50 values were determined from concentration-response data modeled with the standard Hill equation. Assay buffer: 50 mM citric acid (titrated with potassium phosphate to pH 5.0), 100 mM potassium chloride, 10 mM sodium chloride, 1 mM magnesium chloride, 0.01% Tween-20. 1536-well assay protocol: (1) Add 2 ul/well of spleen homogenate (27 ug final) (2) Add 23 nL compounds in DMSO solution. The final titration was 0.5 nM to 58 uM. (3) Add 2 ul of substrate (1 mM final) (4) Incubate at 37C for 40 min. (5) Add 2 ul stop solution (1M NaOH and 1M Glycine mixture, pH 10) (6) Detect the assay plate in a ViewLux plate reader (PerkinElmer) with Ex=365 nm and Em=440nm. Keywords: Glucocerebrosidase, beta-glucosidase, Gaucher Disease, pharmacological chaperone, chaperone therapy, high throughput screening, glucocerebrosidase inhibitor, MLSMR, MLSCN, NIH Roadmap, qHTS and NCGC
On to `O=S(=O)(c1ccc(Cl)cc1)N1CCN(c2nc(-c3cccs3)nc3ccccc23)CC1`, for which the Potency was 1 µM (active).

Consider `O=S(=O)(c1ccc2ccccc2c1)N1CCN(c2nc(-c3cccs3)nc3ccccc23)CC1`, for which the Potency was 0.282 µM (active).

With `N#Cc1ccc(S(=O)(=O)N2CCN(c3nc(-c4cccs4)nc4ccccc34)CC2)cc1`, the Potency is 2.51 µM (active).

Regarding `Cc1cc(C)cc(N(CC(=O)NC2CCCCCC2)S(=O)(=O)c2c(C)[nH]c(=O)[nH]c2=O)c1`, the Potency is 0.562 µM (active).

Consider `CC(C)(C)C(=O)OCCNc1nc(-c2ccccc2)nc2ccccc12`, for which the Potency was 2.24 µM (active).

Take `O=S(=O)(c1ccccc1C(F)(F)F)N1CCN(c2nc(-c3cccs3)nc3ccccc23)CC1`: the Potency is 0.398 µM (active).

For the compound `S=C(NCCCc1cnc[nH]1)NCCCN(Cc1ccc(Cl)c(Cl)c1)c1ccc(Br)cn1`, the Potency was 0.355 µM (active).

For the compound `O=S(=O)(c1ccc2c(c1)OCCO2)N1CCN(c2nc(-c3cccs3)nc3ccccc23)CC1`, the Potency was 0.447 µM (active).

Consider `NS(=O)(=O)c1ccc(S(=O)(=O)N2CCN(c3nc(-c4cccs4)nc4ccccc34)CC2)cc1`, for which the Potency was 5.01 µM (active).

Take `CC(C)C(C)NC(=O)CSc1nc2scc(-c3ccco3)c2c(=O)n1-c1ccccc1` (stereo not given): the Potency entry is “inactive”.
